From PubChem BioAssay (Tox21)
Active and inactive are the calls of the source. Where a call stands in place of a potency, no number is given. The call rests on the fitted dose curve; in most records, active means well fitted curve in the direction sought with a large enough effect in the repeat runs; inconclusive means weak or mixed curves; inactive means flat fitted curve, though single readings scatter.

assay: qHTS assay to test for compound auto fluorescence at 460 nm (blue) in HEK293 cells (AID 720678); settings: blue autofluorescence 405/460 nm; series mostly up to 46 µM; further: potency means the concentration at half of the fitted maximal effect
How it was run: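 Cells were seeded and left to adhere for 4-5 hr at 37C. Compounds were then pin-transferred. After an overnight incubation at 37C under 5% CO2, intrinsic fluorescence at 405/460 nm was measured and referenced to triamterene.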
Tags describe the fitted curve by direction and shape or compound fluorescence and quenching.

Compound	Potency
CN1CC[C@H](c2c(O)cc(O)c3c(=O)cc(-c4ccccc4Cl)oc23)[C@H](O)C1	inactive
c1ccc2occc2c1	inactive
CC(C)Cc1ccc([C@H](C)C(=O)O)cc1	inactive
CC[N+](CC)(CC)CCC(O)(c1ccccc1)C1CCCCC1 (configuration not stated)	inactive
O=C1C2CC3CC1CC(O)(C3)C2	inactive
Cc1c(N)nc([C@H](CC(N)=O)NC[C@H](N)C(N)=O)nc1C(=O)N[C@H](C(=O)N[C@H](C)[C@@H](O)[C@H](C)C(=O)N[C@H](C(=O)NCCc1nc(-c2nc(C(=O)NCCCCN=C(N)N)cs2)cs1)[C@@H](C)O)[C@@H](O[C@@H]1O[C@@H](CO)[C@@H](O)[C@H](O)[C@@H]1O[C@H]1O[C@H](CO)[C@@H](O)[C@H](OC(N)=O)[C@@H]1O)c1cnc[nH]1	inactive
CC[C@@]1([C@@H]2O[C@@H]([C@H]3O[C@@](O)(CO)[C@H](C)C[C@@H]3C)C[C@@H]2C)CC[C@H]([C@]2(C)CC[C@]3(C[C@H](O)[C@@H](C)[C@@H]([C@@H](C)[C@@H](OC)[C@H](C)C(=O)O)O3)O2)O1 (stereo in doubt)	inactive
CCC(C)(C)c1ccc(CC(C)CN2C[C@@H](C)O[C@@H](C)C2)cc1 (some centres not stated)	inactive
O=C1c2ccccc2-c2n[nH]c3cccc1c23	12.6 µM [fluorescent] (active)
CCCCCCCCCCCCCCCCC(C(=O)O)C(O)(CC(=O)O)C(=O)O (configuration not stated)	inactive
CO/N=C(\C(=O)N[C@@H]1C(=O)N2C(C(=O)O)=C(C[N+]3(C)CCCC3)CS[C@H]12)c1csc(N)n1	inactive
CC(C)(C)c1ccc2c(S(=O)(=O)O)c(C(C)(C)C)ccc2c1	inactive
O=C1CCCCCCCCCCCCCC1	inactive
C[C@@H]1C(=O)NC2=Nc3cccc(Cl)c3CN21	inactive
C=C1C(CCl)(CCl)C2(Cl)C(Cl)C(Cl)C1(Cl)C2(Cl)Cl (configuration not stated)	inactive
CN(C[C@@H](CC[N+]12CCC(C3CCCCC3)(CC1)CC2)c1ccc(Cl)c(Cl)c1)C(=O)c1cc(C(F)(F)F)cc(C(F)(F)F)c1	inactive

Compound	Potency
CCOc1ccc([N+](=O)[O-])cc1	inactive
O=C(Nc1ccccc1)c1cc(Cl)ccc1O	inactive
N[C@H](CO)C(=O)O	inactive
CC[C@@H](C)[C@H](N)C(=O)O	inactive
CC(=O)N[C@@H](C=O)[C@H](O)[C@H](O)[C@@H](O)CO	inactive
COc1c(Br)cc(Br)c(C)c1Br	inactive
NCc1cccc(C2CCN(C(=O)c3ccc(C#Cc4ccccc4F)o3)CC2)c1	inactive
O=C(Cn1cnnn1)N[C@@H]1C(=O)N2C(C(=O)O)=C(CSc3nncs3)CS[C@H]12	inactive
COc1cccc2c1[C@@H]1CN(CCCCn3c(=O)[nH]c4c(sc5ncc(-c6ccccc6)nc54)c3=O)C[C@@H]1CO2	inactive
Oc1ccc(Cl)cc1C1CCCC1	inactive
CN=C(N)NCCC[C@H](N)C(=O)O	inactive
CCSCC	inactive
c1ccc2cc3c4ccccc4c4ccccc4c3cc2c1	inactive
Cc1cc(F)ccc1-c1cc(N2CC[C@@H](O)[C@H]2CO)ncc1N(C)C(=O)C(C)(C)c1cc(C(F)(F)F)cc(C(F)(F)F)c1	inactive
CC(CNC(=O)c1cccnc1)NC(=O)c1cccnc1 (configuration not stated)	inactive

assay: qHTS assay to test for compound auto fluorescence at 590 nm (red) in HEK293 cells (AID 720679); settings: red autofluorescence 540/590 nm; series mostly up to 46 µM
How it was run: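 Each well held 2,000 HEK293 cells in medium containing 10% dialyzed FBS. Following 4-5 hr attachment at 37C, 23 nL test compound or DMSO was added; plates sat overnight, and red fluorescence (540/590nm) was recorded.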

Compound	outcome
CN1CC[C@H](c2c(O)cc(O)c3c(=O)cc(-c4ccccc4Cl)oc23)[C@H](O)C1	inactive
c1ccc2occc2c1	inactive
CC(C)Cc1ccc([C@H](C)C(=O)O)cc1	inactive
CC[N+](CC)(CC)CCC(O)(c1ccccc1)C1CCCCC1 (configuration not stated)	inactive
Cc1c(N)nc([C@H](CC(N)=O)NC[C@H](N)C(N)=O)nc1C(=O)N[C@H](C(=O)N[C@H](C)[C@@H](O)[C@H](C)C(=O)N[C@H](C(=O)NCCc1nc(-c2nc(C(=O)NCCCCN=C(N)N)cs2)cs1)[C@@H](C)O)[C@@H](O[C@@H]1O[C@@H](CO)[C@@H](O)[C@H](O)[C@@H]1O[C@H]1O[C@H](CO)[C@@H](O)[C@H](OC(N)=O)[C@@H]1O)c1cnc[nH]1	inactive
CC[C@@]1([C@@H]2O[C@@H]([C@H]3O[C@@](O)(CO)[C@H](C)C[C@@H]3C)C[C@@H]2C)CC[C@H]([C@]2(C)CC[C@]3(C[C@H](O)[C@@H](C)[C@@H]([C@@H](C)[C@@H](OC)[C@H](C)C(=O)O)O3)O2)O1 (stereo in doubt)	inactive
CCC(C)(C)c1ccc(CC(C)CN2C[C@@H](C)O[C@@H](C)C2)cc1 (some centres not stated)	inactive
O=C1c2ccccc2-c2n[nH]c3cccc1c23	inactive
CCCCCCCCCCCCCCCCC(C(=O)O)C(O)(CC(=O)O)C(=O)O (configuration not stated)	inactive
CO/N=C(\C(=O)N[C@@H]1C(=O)N2C(C(=O)O)=C(C[N+]3(C)CCCC3)CS[C@H]12)c1csc(N)n1	inactive
CC1(C)S[C@@H]2[C@H](NC(=O)[C@H](N)c3ccc(O)cc3)C(=O)N2[C@H]1C(=O)O	inactive
CC(C)(C)c1ccc2c(S(=O)(=O)O)c(C(C)(C)C)ccc2c1	inactive
O=C1CCCCCCCCCCCCCC1	inactive
C[C@@H]1C(=O)NC2=Nc3cccc(Cl)c3CN21	inactive
C=C1C(CCl)(CCl)C2(Cl)C(Cl)C(Cl)C1(Cl)C2(Cl)Cl (configuration not stated)	inactive
CCOc1ccc([N+](=O)[O-])cc1	inactive

Compound	outcome
Cc1cc(CC(C)CC(C)(C)C)n(O)c(=O)c1 (configuration not stated) (tested in a mixture with another compound)	inactive
O=C(Nc1ccccc1)c1cc(Cl)ccc1O	inactive
N[C@H](CO)C(=O)O	inactive
CC[C@@H](C)[C@H](N)C(=O)O	inactive
CC(=O)N[C@@H](C=O)[C@H](O)[C@H](O)[C@@H](O)CO	inactive
COc1c(Br)cc(Br)c(C)c1Br	inactive
OCCCNc1ccccc1	inactive
Cc1ccc2nc(-c3ccc(N)cc3)sc2c1S(=O)(=O)O	inactive
CN[C@H](CC(C)C)C(=O)N[C@H]1C(=O)N[C@@H](CC(N)=O)C(=O)N[C@H]2C(=O)N[C@H]3C(=O)N[C@H](C(=O)N[C@@H](C(=O)O)c4cc(O)cc(O)c4-c4cc3ccc4O)[C@H](O)c3ccc(c(Cl)c3)Oc3cc2cc(c3O[C@@H]2O[C@H](CO)[C@@H](O)[C@H](O)[C@H]2O[C@H]2C[C@](C)(N)C(O)[C@H](C)O2)Oc2ccc(cc2Cl)[C@H]1O (some centres not stated)	inactive
COc1cccc2c1[C@@H]1CN(CCCCn3c(=O)[nH]c4c(sc5ncc(-c6ccccc6)nc54)c3=O)C[C@@H]1CO2	inactive
Oc1ccc(Cl)cc1C1CCCC1	inactive
CCSCC	inactive
c1ccc2cc3c4ccccc4c4ccccc4c3cc2c1	inactive
Cc1cc(F)ccc1-c1cc(N2CC[C@@H](O)[C@H]2CO)ncc1N(C)C(=O)C(C)(C)c1cc(C(F)(F)F)cc(C(F)(F)F)c1	inactive
CC(CNC(=O)c1cccnc1)NC(=O)c1cccnc1 (configuration not stated)	inactive
